40 compounds from PubChem BioAssay (NCI) can be followed below.

SMILES strings stand for the structures. About 83,000 compounds went through this panel and 20% of them were active in at least one assay; those are over-represented in the sample as a whole.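 In brief: 96-well plates, 48 h treatment, single concentration, percent growth endpoint.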 Unmarked numbers belong to inactive results. Activity calls are given as the source filed them. The calls were made as follows: active = growth percent below 10; inactive = the rest.

The first experiment deals with NCI-H23 lung. As to the kind of experiment: NCI-60 one-dose screen, 48 h (100 = growth as untreated, 0 = no growth, -100 = all killed). Conditions: 10 µM unless noted.
For the compound `COc1cc2c3c(n(CCCCNCCCn4c5c(c6cc(OC)c(OC)cc6c4=O)C(=O)c4cc6c(cc4-5)OCO6)c(=O)c2cc1OC)-c1cc2c(cc1C3=O)OCO2`, the growth is 95.3%. Still for that read-out and setting: next, `CNC(=O)c1c(NC(=O)c2ccc(C(C)(C)C)cc2)sc2c(CN(C)C)c(O)ccc12`: 27%; `CCCCn1sc(=O)n(Cc2ccc(CNC(=O)OCc3ccc4c(Cl)cc(Cl)c(O)c4n3)cc2)c1=O`: 75.3%; `O=C1Nc2ccc(F)cc2/C1=N/c1nnc(Sc2ccccc2)s1`: 87.4%. On the same count and under the same terms, next, `N#Cc1c(N2CCOCC2)nc(=S)[nH]c1-c1ccccc1`: 87.6%; `O=C(CSc1nnc2sc(Nc3cccc(Cl)c3)nn12)c1ccc(F)cc1`: 80.3%.

For `C=C(CO)[C@@H]1CC[C@]2(COC3CCCCO3)CC[C@]3(C)[C@H](CC[C@@H]4[C@@]5(C)C=C(C=O)C(=O)C(C)(C)[C@@H]5CC[C@]43C)[C@@H]12` (stereo partly drawn), the growth was -63.6% (active). Same read-out and setting: next, `COc1ccc(-c2cc(C(=O)N3N=C(c4ccc(N)cc4)CC3c3ccccc3)c3ccccc3n2)cc1` (stereo not drawn): 56.7%.

As for `COc1ccc(-c2cc(-c3cc(OC)c(OC)c(OC)c3)c(C#N)c(=O)n2CCCCCC(=O)NO)cc1`, the growth is 97.3%. Still for that read-out and setting: next, `Cn1ccnc1C(=O)/C=C/c1ccc(C(=O)Nc2ccc(F)cc2)cc1`: 15.9%.

Take `C=C1C(=O)O[C@H]2[C@H]1CC/C(COC(=O)NCCCCCCCCNC(=O)OC/C1=C/CC[C@@]3(C)O[C@H]3[C@H]3OC(=O)C(=C)[C@@H]3CC1)=C\CC[C@@]1(C)O[C@@H]21`: the growth is -53.6% (active). Still for that read-out and setting: next, `C/C(C=O)=C\c1ccc2c(c1)OCO2`: 102%.

With `COc1cccc(/C=C/C(=O)c2cc3c(N)c(C(=O)Nc4cccc(Cl)c4C)sc3nc2C)c1`, the growth is 20.4%.

Take `COC(=O)/C=C1/SC(=Nc2cccc(Cl)c2)N(CCc2c[nH]c3ccc(O)cc23)C1=O`: the growth was 51.1%. Still for that read-out and setting: next, `CCC/C(=N\NC(N)=O)C(OC)OC`: 99.9%; `COc1ccc2cc(Cn3cc[n+](Cc4ccc5ccccc5c4)c3)ccc2c1`: 36%; `Cn1c(=O)c2c(c3ccccc31)OC(N)=C(C#N)C21C(=O)c2ccccc2C1=O`: 87.5%.

As for `CN1CCN(c2ccc3c(c2)nc(NNC(=O)c2cnccn2)c2cccn23)CC1`, the growth is 34.1%. Consider `Cc1cc(C)c(-c2c(O)c(Br)c(-c3c(C)cc(C)c(Br)c3C)c(O)c2Br)c(C)c1Br`, for which the growth is 43.7%.

Consider `CCN(CC)S(=O)(=O)c1ccc(S(=O)(=O)N2CCC[C@@H](C(=O)N3CCN(C(=O)OC(C)(C)C)CC3)C2)cc1`, for which the growth was 53.6%.

For the compound `O=C1/C=C/[C@@H](O)[C@@H]2C[C@@H](O)C[C@H]2/C=C/CCC[C@H](CCOCc2ccccc2)O1`, the growth was 7.5% (active).

As to `COc1ccc(C2=Nc3c/c(=C\c4c(O)[nH]c5cc(Cl)ccc45)ccc3=N2)cc1`, the growth is 68.1%. The same measure, in the same setting: next, `CCCCCCCCCCCCCCCCCCOc1ccccc1CC(=O)NCC[N+]1(C)CCOCC1`: 67.8%. The same measure, in the same setting: next, `Cc1ccc(-c2cc(C(=O)N3N=C(c4ccc(N)cc4)CC3c3ccc(Cl)cc3)c3ccccc3n2)cc1` (stereo not drawn): 49.4%. The same measure, in the same setting: next, `O=C(CN1C(=O)/C(=C/c2ccco2)SC1=S)NCCc1c[nH]c2ccc(F)cc12`: 94.7%; `CCN(CC)CCN(CCN(CC)CC)c1ccccc1`: 93%; `COc1cc(C(=O)C(=O)c2cc(OC)c(O)c(OC)c2)cc(OC)c1O`: 101%. Turning to `O=C(/C=C/c1ccc(Br)cc1)c1ccc(-n2cc(CN3CCN(c4cc5c(cc4F)c(=O)c(C(=O)O)cn5C4CC4)CC3)nn2)cc1`, the growth was 85.4%.

In a further experiment the test system is NCI-H226 lung. The experiment is described as above. Conditions: 10 µM unless noted.
Regarding `Fc1ccc(COc2ccc(Nc3ncnc4sc5c(c34)CCCC5)cc2)cc1`, the growth was 102%. The same measure, in the same setting: next, `COc1cc(C2Cc3ncccc3-c3[nH]c(=O)c4cccnc4c32)cc(OC)c1OC` (stereo not drawn): 62.8%; `O=C(c1ccc(Cl)cc1Cl)N1c2ccccc2Sc2ccccc21`: 68%. The same measure, in the same setting: next, `O=C(N/N=C/c1ccc([N+](=O)[O-])cc1)c1ccc2nc(-c3ccc(Cl)cc3)[nH]c2c1`: 54.8%; `O=C(NCc1ccccc1O)c1cccc2ccccc12`: 76.7%; `CC1=C(C(=O)n2c3ccccc3c3ccccc32)C(c2cccc([N+](=O)[O-])c2)C(C(=O)n2c3ccccc3c3ccccc32)=C(C)N1`: 96.9%. The same measure, in the same setting: next, `COc1ccc(/C=C/C(=O)c2ccc(NC(=O)CSc3nnc(-c4cc(-c5ccccc5)nc5ccccc45)n3-c3ccccc3)cc2)cc1`: 102%; `Cn1cc(-c2nc(-c3c[nH]c4ccncc34)cs2)c2cc(Br)ccc21`: 0.662% (active). As to `C#Cc1cccc(Oc2ccc(NC(=O)CCl)cc2)c1`, the growth was 55.9% [8.25 µM]. Same read-out and setting: next, `CC1(C)CC[C@]2(C(=O)N3CCOCC3)CC[C@]3(C)C(=CC[C@@H]4[C@@]5(C)C/C(=C/c6ccncc6)C(=O)C(C)(C)[C@@H]5CC[C@]43C)[C@@H]2C1`: -20.4% (active).

Turning to `CC(C)c1ccc(NC(=O)Nc2ccc(NC(=O)c3ccccc3N)cc2)cc1`, the growth was 74.3%. As to `Cc1cc(C(=O)Nc2cc(Nc3ncccc3-c3ncnc4nc[nH]c34)ccc2F)cc(C(F)(F)F)c1`, the growth is 39.9%. Same read-out and setting: next, `COc1cc2c3c(n(CCCCNCCCn4c5c(c6cc(OC)c(OC)cc6c4=O)C(=O)c4cc6c(cc4-5)OCO6)c(=O)c2cc1OC)-c1cc2c(cc1C3=O)OCO2`: 106%. Same read-out and setting: next, `CNC(=O)c1c(NC(=O)c2ccc(C(C)(C)C)cc2)sc2c(CN(C)C)c(O)ccc12`: 95%; `CCCCn1sc(=O)n(Cc2ccc(CNC(=O)OCc3ccc4c(Cl)cc(Cl)c(O)c4n3)cc2)c1=O`: 73.2%. In the case of `O=C1Nc2ccc(F)cc2/C1=N/c1nnc(Sc2ccccc2)s1`, the growth was 90.7%. In the case of `N#Cc1c(N2CCOCC2)nc(=S)[nH]c1-c1ccccc1`, the growth was 72.5%. For the compound `O=C(CSc1nnc2sc(Nc3cccc(Cl)c3)nn12)c1ccc(F)cc1`, the growth is 95.9%. Regarding `C=C(CO)[C@@H]1CC[C@]2(COC3CCCCO3)CC[C@]3(C)[C@H](CC[C@@H]4[C@@]5(C)C=C(C=O)C(=O)C(C)(C)[C@@H]5CC[C@]43C)[C@@H]12` (stereo partly drawn), the growth was -54.3% (active). Take `COc1ccc(-c2cc(C(=O)N3N=C(c4ccc(N)cc4)CC3c3ccccc3)c3ccccc3n2)cc1` (stereo not drawn): the growth is 77.3%. On the same count and under the same terms, next, `COc1ccc(-c2cc(-c3cc(OC)c(OC)c(OC)c3)c(C#N)c(=O)n2CCCCCC(=O)NO)cc1`: 92.2%; `Cn1ccnc1C(=O)/C=C/c1ccc(C(=O)Nc2ccc(F)cc2)cc1`: 13.8%. In the case of `C=C1C(=O)O[C@H]2[C@H]1CC/C(COC(=O)NCCCCCCCCNC(=O)OC/C1=C/CC[C@@]3(C)O[C@H]3[C@H]3OC(=O)C(=C)[C@@H]3CC1)=C\CC[C@@]1(C)O[C@@H]21`, the growth was -84.2% (active). For the compound `C/C(C=O)=C\c1ccc2c(c1)OCO2`, the growth is 85.2%. Consider `COc1cccc(/C=C/C(=O)c2cc3c(N)c(C(=O)Nc4cccc(Cl)c4C)sc3nc2C)c1`, for which the growth was -23.6% (active). On the same count and under the same terms, next, `COC(=O)/C=C1/SC(=Nc2cccc(Cl)c2)N(CCc2c[nH]c3ccc(O)cc23)C1=O`: 81.3%; `CCC/C(=N\NC(N)=O)C(OC)OC`: 108%; `COc1ccc2cc(Cn3cc[n+](Cc4ccc5ccccc5c4)c3)ccc2c1`: 49.2%.

As for `Cn1c(=O)c2c(c3ccccc31)OC(N)=C(C#N)C21C(=O)c2ccccc2C1=O`, the growth is 81%.

On to `CN1CCN(c2ccc3c(c2)nc(NNC(=O)c2cnccn2)c2cccn23)CC1`, for which the growth is 38%. On to `Cc1cc(C)c(-c2c(O)c(Br)c(-c3c(C)cc(C)c(Br)c3C)c(O)c2Br)c(C)c1Br`, for which the growth is 52.1%. The same measure, in the same setting: next, `CCN(CC)S(=O)(=O)c1ccc(S(=O)(=O)N2CCC[C@@H](C(=O)N3CCN(C(=O)OC(C)(C)C)CC3)C2)cc1`: 77.9%; `O=C1/C=C/[C@@H](O)[C@@H]2C[C@@H](O)C[C@H]2/C=C/CCC[C@H](CCOCc2ccccc2)O1`: -32.3% (active); `COc1ccc(C2=Nc3c/c(=C\c4c(O)[nH]c5cc(Cl)ccc45)ccc3=N2)cc1`: 84.1%. For `CCCCCCCCCCCCCCCCCCOc1ccccc1CC(=O)NCC[N+]1(C)CCOCC1`, the growth is 69.2%. On to `Cc1ccc(-c2cc(C(=O)N3N=C(c4ccc(N)cc4)CC3c3ccc(Cl)cc3)c3ccccc3n2)cc1` (stereo not drawn), for which the growth was 72.1%.

As for `O=C(CN1C(=O)/C(=C/c2ccco2)SC1=S)NCCc1c[nH]c2ccc(F)cc12`, the growth is 92.4%. With `CCN(CC)CCN(CCN(CC)CC)c1ccccc1`, the growth is 94.6%.

On to `COc1cc(C(=O)C(=O)c2cc(OC)c(O)c(OC)c2)cc(OC)c1O`, for which the growth is 91%. The same measure, in the same setting: next, `O=C(/C=C/c1ccc(Br)cc1)c1ccc(-n2cc(CN3CCN(c4cc5c(cc4F)c(=O)c(C(=O)O)cn5C4CC4)CC3)nn2)cc1`: 84.5%.
